Laboratory results: PubChem BioAssay (NCATS)
Inconclusive results are not listed. A call without a number means that no potency is given here. Activity calls are given as the source filed them. Calls follow the shape of the dose curve; as a rule, active = well fitted inhibition curve with a large enough effect; inconclusive = small, poorly fitted or top-dose-only effect; inactive = flat fitted curve, though single readings scatter.

System: Zika virus NS2B-NS3 protease
Test: Primary screen GU AMC qHTS for Zika virus inhibitors (AID 1347154); also: nearly all actives have a fitted effect of over 70% in size
Settings: Zika NS2B-NS3 unlinked protease, AMC fluorogenic substrate; series mostly up to 54.1 µM
Method in brief: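 Unlinked Zika NS2B hydrophilic domain/NS3 protease domain noncovalent complex (25 nM final) in 10 mM Tris-HCl pH 8.0, 0.01% Tween 20, with AMC peptide substrate. Fluorescence (ex 340, em 450 nm) change over 15 min, room temperature; percent inhibition fitted to 4-parameter Hill equation.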
Potency is read from the fitted curve at half-maximal effect.

Compound	Potency
COC(=O)[C@@H]1[C@H]2C[C@@H]3c4[nH]c5ccccc5c4CCN3C[C@@H]2CC[C@@H]1O	inactive
CC(=O)ON=C1C(c2c(O)[nH]c3cc(Br)ccc23)=Nc2ccccc21	inactive
C[C@H](NCc1ccc2c(c1)nc(NC(=O)c1ccc(-c3cn[nH]c3)s1)n2CCc1ccccc1)C(C)(C)C	inactive
O=S(=O)(O)CCSSCCS(=O)(=O)O	inactive
Oc1cc2c(cc1O)C1c3ccc(O)c(O)c3OCC1(O)C2 (configuration not stated)	24.1 µM (active)
Cn1cnc(=N)c2[nH]cnc21	inactive
Cc1cc(Nc2ncc3c(n2)N(C)C(=O)N(c2cc(NC(=O)c4cccc(C(F)(F)F)c4)ccc2C)C3)n(C)n1	inactive
